Laboratory results as given in PubChem BioAssay (NCATS).
Where “and” joins values, the source holds several entries; their conditions need not be identical. Identical values can stand only once. Inconclusive results are not listed. Calls of active or inactive are those of the source. Unless noted, calls come from the whole dose curve; as a rule, active = well fitted curve in the direction sought with a large enough effect; inconclusive = small, poorly fitted or top-dose-only effect, or another doubt; inactive = no such curve, though single readings can be large; an effect the other way counts as inactive or inconclusive.

How the values were obtained:
[1] = target: Cellular tumor antigen p53 (Homo sapiens) (UniProt P04637); assay: Primary qHTS for small molecule compounds that upregulate eGFP-tagged delta133p53alpha (in N-terminal) cells. (AID 2060322); conditions: NCI-H358 eGFP-delta133p53alpha fluorescence, 24 h; activation: hits give high values; note: nearly all actives have a fitted effect of over 75% in size; note: potency is the fitted concentration of half-maximal effect;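 for activation: series mostly up to about 56 µM; 0% = DMSO vehicle and 100% = reference activator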
In short: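 NCI-H358 cells pre-induced 24 h with 10 ng/ml doxycycline to express N-terminal eGFP-delta133p53alpha, then dosed 24 h at 37C without doxycycline; fixed, Hoechst-stained, GFP intensity by laser scanning cytometry, normalized to DMSO (0%) and 57.5 uM 5-azacytidine (100%).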

[2] = target: Cellular tumor antigen p53 (Homo sapiens) (UniProt P04637); assay: Primary qHTS for small molecule compounds that upregulate eGFP-tagged delta133p53alpha (in C-terminal) cells. (AID 2060324);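 note: 0% = DMSO wells and 100% = 57.5 µM 5-azacytidine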
In short: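 NCI-H358 cells with doxycycline-inducible D133p53a-eGFP (C-terminal tag), pre-induced 24 h with 100 ng/ml doxycycline, plated 800/well in doxycycline-free medium and treated 24 h at 37 °C with compound titrations. Cells were then fixed and Hoechst-stained, and GFP intensity was read by laser scanning cytometry.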

[3] = target: Aldehyde dehydrogenase, mitochondrial (Homo sapiens) (UniProt P05091); assay: qHTS for Inhibitors of the Aldehyde Dehydrogenase Family (ALDH2) Validation screens (AID 2061302; active = well fitted inhibition curve with a large enough effect; title and protocol of this record describe different tests; note: potency is the fitted concentration of half-maximal effect;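 for activity change, negative = inhibition: plate controls were DMSO vehicle for no effect and maximal DPI positive control response for full effect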)
[4] = target: Aldehyde dehydrogenase, mitochondrial (Homo sapiens) (UniProt P05091); assay: qHTS for Inhibitors of the Aldehyde Dehydrogenase Family (ALDH2) Primary screen (AID 2061308);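 note: plate controls were vehicle for no effect and reference inhibitor for full effect; nearly all actives have a fitted effect of over 55% in size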
[5] = target: Retinaldehyde dehydrogenase 3 (Homo sapiens) (UniProt P47895); assay: qHTS for Inhibitors of the Aldehyde Dehydrogenase Family (ALDH1A3) Validation screen (AID 2061312); note: % is set by controls: 0 for no effect and ±100 for the full control effect; nearly all actives have a fitted effect of over 45% in size
[6] = target: Retinaldehyde dehydrogenase 3 (Homo sapiens) (UniProt P47895); assay: qHTS for Inhibitors of the Aldehyde Dehydrogenase Family (ALDH1A3) Primary screen (AID 2061315);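 note: plate controls were DMSO vehicle for no effect and reference inhibitor for full effect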
[7] = target: Aldehyde dehydrogenase, mitochondrial (Homo sapiens) (UniProt P05091); assay: qHTS for Inhibitors of the Aldehyde Dehydrogenase Family (ALDH2) Confirmatory screens (AID 2061303; active = well fitted inhibition curve with a large enough effect; title and protocol of this record describe different tests; note: nearly all actives have a fitted effect of over 45% in size; note: potency is the fitted concentration of half-maximal effect; for activity change, negative = inhibition: % is set by controls: 0 for no effect and ±100 for the full control effect)
[8] = qHTS for Inhibitors of the Aldehyde Dehydrogenase Family (ALDH1A2, ALDH1A3, ALDH2, ALDH3A1) (AID 2061307); note: nearly all actives have a fitted effect of over 50% in size; for Potency: test system not described further here; potency is the fitted concentration of half-maximal effect; for activity change, negative = inhibition: % is set by controls: 0 for no effect and ±100 for the full control effect
[9] = target: Retinaldehyde dehydrogenase 3 (Homo sapiens) (UniProt P47895); assay: qHTS for Inhibitors of the Aldehyde Dehydrogenase Family (ALDH1A3) Confirmatory screens (AID 2061311); note: nearly all actives have a fitted effect of over 60% in size; note: potency is the fitted concentration of half-maximal effect; for activity change, negative = inhibition: % is set by controls: 0 for no effect and ±100 for the full control effect
[10] = target: Retinal dehydrogenase 2 (Homo sapiens) (UniProt O94788); assay: qHTS for Inhibitors of the Aldehyde Dehydrogenase Family (ALDH1A2) Confirmation screens (AID 2061314); note: nearly all actives have a fitted effect of over 65% in size; note: potency is the fitted concentration of half-maximal effect
[11] = target: Aldehyde dehydrogenase 1A1 (Homo sapiens) (UniProt P00352); assay: qHTS for Inhibitors of the Aldehyde Dehydrogenase Family (ALDH1A1) Confirmatory screens (AID 2061316); note: nearly all actives have a fitted effect of over 65% in size; note: potency is the fitted concentration of half-maximal effect; for activity change, negative = inhibition: % is set by controls: 0 for no effect and ±100 for the full control effect
[12] = BET inhibitor-based combinations targeting novel dependencies in MECOM-rearranged (r) AML: OCI-AML3 cell line (AID 2202232); conditions: Potency: OCI-AML3 viability; note: nearly all actives have a fitted effect of over 35% in size; note: potency is the fitted concentration of half-maximal effect
In short: (§1)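 Luminescent ATP readout (CellTiter-Glo) after 48 hr drug exposure gives viability. Curves span 11 concentrations and are normalized to DMSO and empty wells. Activity is reported as area under the curve and its Z-transform within each cell line.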

[13] = BET inhibitor-based combinations targeting novel dependencies in MECOM-rearranged (r) AML: HNT-34 cell line (AID 2202234);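 note: plate controls were vehicle wells for no effect and cell-free wells for full effect; nearly all actives have a fitted effect of over 35% in size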
In short: (§2)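 Luminescent ATP readout (CellTiter-Glo, 15 min at room temperature) after 48 hr drug exposure gave viability. Dose-response curves, normalized to DMSO and empty-well controls, were summarized as area under the curve and its mean-centred Z-score.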

[14] = BET inhibitor-based combinations targeting novel dependencies in MECOM-rearranged (r) AML: UCSD-AML1 cell line (AID 2202235);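 note: series mostly up to about 46 µM; plate controls were DMSO vehicle wells for no effect and blank wells for full effect; nearly all actives have a fitted effect of over 40% in size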
In short: as §2

[15] = BET inhibitor-based combinations targeting novel dependencies in MECOM-rearranged (r) AML: AML-191 cell line (AID 2202236; note: nearly all actives have a fitted effect of over 35% in size; note: potency is the fitted concentration of half-maximal effect)
In short: as §1

[16] = BET inhibitor-based combinations targeting novel dependencies in MECOM-rearranged (r) AML: AML-194 cell line (AID 2202237; note: nearly all actives have a fitted effect of over 40% in size; note: potency is the fitted concentration of half-maximal effect)
In short: as §1

[17] = BET inhibitor-based combinations targeting novel dependencies in MECOM-rearranged (r) AML: SET-2 cell line (AID 2202231); conditions: SET-2 AML cells viability, CellTiter-Glo luminescence, 48 h; viability: hits give low values, concentration not given here; note: potency is the fitted concentration of half-maximal effect; nearly all actives have a fitted effect of over 35% in size
In short: as §1

[18] = BET inhibitor-based combinations targeting novel dependencies in MECOM-rearranged (r) AML: MV-4-11 cell line (AID 2202233); note: nearly all actives have a fitted effect of over 45% in size; note: potency is the fitted concentration of half-maximal effect
In short: as §2

Cellular tumor antigen p53 (Homo sapiens), sequence (P04637 whole entry, looked up): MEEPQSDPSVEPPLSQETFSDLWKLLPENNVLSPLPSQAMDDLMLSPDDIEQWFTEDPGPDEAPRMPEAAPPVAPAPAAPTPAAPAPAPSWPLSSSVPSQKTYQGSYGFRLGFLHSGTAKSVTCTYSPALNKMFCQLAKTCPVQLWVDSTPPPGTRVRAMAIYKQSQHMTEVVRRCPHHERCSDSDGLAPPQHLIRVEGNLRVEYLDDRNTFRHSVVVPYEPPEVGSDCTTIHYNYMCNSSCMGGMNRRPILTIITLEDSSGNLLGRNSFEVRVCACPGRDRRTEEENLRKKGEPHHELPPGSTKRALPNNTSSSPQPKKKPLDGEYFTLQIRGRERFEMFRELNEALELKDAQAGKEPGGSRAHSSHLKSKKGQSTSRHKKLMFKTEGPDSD

CN1CCN(CCCN2c3ccccc3Sc3ccc(Cl)cc32)CC1
inactive: activation [1] 23.2% and -10.9% and -6.59% | Potency [2] | Potency [3]

CCNC(=O)[C@H]1O[C@@H](n2cnc3c(N)nc(NCCc4ccc(CCC(=O)O)cc4)nc32)[C@H](O)C1O (some centres not stated)
inactive: activation [1] -0.799% | Potency [2] | Potency [3]

CC(C)(C(=O)O)c1ccc(C(O)CCCN2CCC(C(O)(c3ccccc3)c3ccccc3)CC2)cc1 (configuration not stated)
inactive: activation [1] 1.67% and -7.64% and -17.3% | Potency [2] | Potency [3] | Potency [4] | Potency [5] | Potency [6]

c1ccc(C(NCCNC(c2ccccc2)c2ccccc2)c2ccccc2)cc1
inactive: activation [1] -16.9% | Potency [2] | Potency [3] | Potency [7] | Potency [8] | Potency [9] | Potency [10] | Potency [11]

O=c1c(O)c(-c2cc(O)c(O)c(O)c2)oc2cc(O)cc(O)c12
inactive: activation [1] -9.12% and -2.85% | Potency [2] | Potency [3] | Potency [8] | Potency [10] | Potency [12] | Potency [13] | Potency [14] | Potency [15] | Potency [16]
active: Potency [9] 5.65 µM

CN1CCN(CC(=O)N2c3ccccc3C(=O)Nc3cccnc32)CC1
inactive: activation [1] -10% and 3.74% | Potency [2] | Potency [3] | Potency [7] | Potency [8] | Potency [9] | Potency [10] | Potency [11]

CCOC(=O)N1CCN(/[N+]([O-])=N/Oc2ccc([N+](=O)[O-])cc2[N+](=O)[O-])CC1
active: Potency [1] 4.78 µM | Potency [9] 14.2 µM | Potency [10] 2.25 µM | Potency [17] 4.68 µM | Potency [12] 2.95 µM | Potency [18] 1.86 µM | Potency [15] 2.09 µM | Potency [16] 2.95 µM
inactive: Potency [2] | Potency [3] | Potency [7]

N.N.N.N.N.N.N.N.N.N.N.N.N.N.O.O.[Ru+4].[Ru+5].[Ru+5]
inactive: activation [1] 4.58% | Potency [2] | Potency [3] | Potency [7] | Potency [8] | Potency [11]

N[C@@H](Cn1ccc(=O)c(O)c1)C(=O)O
inactive: activation [1] -3.82% and -8.28% | Potency [2] | Potency [3] | activity change, negative = inhibition [4] 3.38% [at 5.59 µM] | Potency [5] | activity change, negative = inhibition [6] 6.23% [at 5.59 µM]

O=c1ccc2c(OCCCCc3ccccc3)c3ccoc3cc2o1
inactive: activation [1] -37.4% | Potency [2] | Potency [3]
active: Potency [8] 1.12 µM | Potency [9] 12.6 µM

Fc1ccc2[nH]c(CN3CCN(c4ccccn4)CC3)cc2c1
inactive: activation [1] -0.955% | Potency [2] | Potency [3] | Potency [4] | Potency [5] | Potency [6]

CC1=C(C)C(=O)C(CCCCC#CCCCC#CCO)=C(C)C1=O
active: Potency [3] 5.01 µM | Potency [7] 4.49 µM | Potency [8] 7.12 µM | Potency [9] 0.504 µM | Potency [11] 1.27 µM
inactive: activation [1] 18.6% and 0.426% | Potency [2]

O=C(O)c1ccccc1Nc1cccc(OCc2ccc3ccccc3n2)c1
active: Potency [8] 7.98 µM
inactive: activation [1] -13.1% | Potency [2] | Potency [3] | Potency [5]

CN1CCC[C@@H]1Cc1c[nH]c2ccc(CCS(=O)(=O)c3ccccc3)cc12
inactive: activation [1] 8.47% and -10.4% and 2.33% | Potency [2] | Potency [3] | Potency [4] | Potency [5]

O=C(Nc1ccc2[nH]ncc2c1)C1CCC1
inactive: activation [1] -2.43% and 6.33% | Potency [2] | Potency [3] | Potency [4] | Potency [5] | Potency [6]

Oc1ccc(Cn2cc[nH]c2=S)cc1
inactive: activation [1] -47.8% | Potency [2] | Potency [3] | Potency [7] | Potency [10]

CNS(=O)(=O)CCc1ccc2[nH]cc(C3CCN(C)CC3)c2c1
inactive: activation [1] 13.4% [middle of 4 runs] | Potency [2] | Potency [3] | Potency [4] | Potency [5] | Potency [6]

CCCCCCN(CCCCCC)C(=O)Cc1c(-c2ccc(F)cc2)[nH]c2ccccc12
active: Potency [3] 10 µM
inactive: activation [1] -10.8% | Potency [2] | Potency [7] | Potency [8] | Potency [9] | Potency [10] | Potency [11]

O=NN(CCCl)C(=O)NCCCl
active: Potency [7] 15.8 µM | Potency [9] 12.7 µM | Potency [11] 22.5 µM
inactive: activation [1] -1.09% and 45.2% | Potency [2] | Potency [3] | Potency [12] | Potency [18] | Potency [13] | Potency [14] | Potency [15] | Potency [16]

CC1CN(S(=O)(=O)c2cccc3cnccc23)CCN1 (configuration not stated)
inactive: activation [1] -66.5% | Potency [2] | Potency [3] | Potency [7] | Potency [8] | Potency [9] | Potency [10] | Potency [11]

COC(=O)C1=CO[C@@H](O)[C@@H]2C(CO)=CC[C@H]12
inactive: activation [1] 8.04% | Potency [2] | Potency [3] | Potency [4] | Potency [5] | Potency [6]

O=C(O)/C(=C/c1c(C(=O)O)[nH]c2cc(Cl)cc(Cl)c12)c1ccccc1
inactive: activation [1] 12.5% | Potency [2] | Potency [3] | Potency [9] | Potency [5]
active: Potency [8] 11.3 µM
